Reference: the supplement of paper PMC11732987, “Enantioselective OTUD7B fragment discovery through chemoproteomics screening and high-throughput optimisation” (Communications Chemistry, 2025)

Key:
Experiment in all cases: log2 ratio of Biotin-Ahx-Ub-VS probe labelling (fragment/DMSO); higher = less target engagement (more negative = stronger competition), active = hit call of the paper (q ≤ 0.05, log2 ratio ≤ -1)
Details in all cases: compound concentration: 200 uM; treatment time: 3 h
ALG13 = molecular target: T1, ALG13 (UniProt Q9NP73)
T1 sequence (whole entry): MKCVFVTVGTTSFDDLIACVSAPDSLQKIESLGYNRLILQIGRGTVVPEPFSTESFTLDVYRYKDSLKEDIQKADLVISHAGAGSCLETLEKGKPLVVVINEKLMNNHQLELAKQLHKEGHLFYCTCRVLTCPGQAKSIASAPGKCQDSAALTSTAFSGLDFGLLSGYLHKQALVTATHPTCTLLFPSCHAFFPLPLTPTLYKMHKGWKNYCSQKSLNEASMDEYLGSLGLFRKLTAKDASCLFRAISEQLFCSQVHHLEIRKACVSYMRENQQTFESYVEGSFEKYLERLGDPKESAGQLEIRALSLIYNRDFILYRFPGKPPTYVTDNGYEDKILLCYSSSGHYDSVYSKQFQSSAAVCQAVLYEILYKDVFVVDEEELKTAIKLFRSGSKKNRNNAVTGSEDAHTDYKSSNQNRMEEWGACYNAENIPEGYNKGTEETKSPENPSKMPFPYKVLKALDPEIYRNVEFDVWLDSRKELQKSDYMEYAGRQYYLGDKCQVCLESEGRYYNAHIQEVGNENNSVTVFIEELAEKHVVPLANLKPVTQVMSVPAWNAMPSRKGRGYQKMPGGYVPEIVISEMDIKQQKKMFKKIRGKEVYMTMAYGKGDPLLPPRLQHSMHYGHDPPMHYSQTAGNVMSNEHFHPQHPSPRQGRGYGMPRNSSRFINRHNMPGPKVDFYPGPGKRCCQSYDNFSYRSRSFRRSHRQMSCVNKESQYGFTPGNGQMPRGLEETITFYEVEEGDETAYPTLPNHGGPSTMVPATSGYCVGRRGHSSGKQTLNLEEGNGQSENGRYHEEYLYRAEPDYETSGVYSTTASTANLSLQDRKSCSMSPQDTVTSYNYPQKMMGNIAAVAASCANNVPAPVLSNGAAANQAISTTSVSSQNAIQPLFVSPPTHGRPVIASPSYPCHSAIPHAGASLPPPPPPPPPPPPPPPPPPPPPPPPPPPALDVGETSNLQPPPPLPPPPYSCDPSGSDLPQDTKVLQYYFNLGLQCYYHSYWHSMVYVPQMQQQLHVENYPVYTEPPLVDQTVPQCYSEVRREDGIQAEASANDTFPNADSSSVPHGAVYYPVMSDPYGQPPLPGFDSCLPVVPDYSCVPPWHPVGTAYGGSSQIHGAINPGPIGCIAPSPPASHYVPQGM
Outline: (§1)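 Fragment (200 µM) or vehicle was incubated for 3 h with triplicate HEK293T lysate samples of 495 µg, which were then treated with Biotin-Ahx-Ub-VS at 0.5 µM final for 1 h. Labelled DUBs were enriched on NeutrAvidin, digested with LysC and trypsin, and analysed by diaPASEF LC-MS/MS. Values are average log2 fragment/vehicle ratios from an unpaired t-test on global-median-normalised Spectronaut label-free quantities, using proteins with ≥2 unique peptides.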

ATXN3 = ATXN3 (UniProt P54252)
Outline: as §1

BAP1 = molecular target: T2, BAP1 (UniProt Q92560)
T2 sequence (whole entry): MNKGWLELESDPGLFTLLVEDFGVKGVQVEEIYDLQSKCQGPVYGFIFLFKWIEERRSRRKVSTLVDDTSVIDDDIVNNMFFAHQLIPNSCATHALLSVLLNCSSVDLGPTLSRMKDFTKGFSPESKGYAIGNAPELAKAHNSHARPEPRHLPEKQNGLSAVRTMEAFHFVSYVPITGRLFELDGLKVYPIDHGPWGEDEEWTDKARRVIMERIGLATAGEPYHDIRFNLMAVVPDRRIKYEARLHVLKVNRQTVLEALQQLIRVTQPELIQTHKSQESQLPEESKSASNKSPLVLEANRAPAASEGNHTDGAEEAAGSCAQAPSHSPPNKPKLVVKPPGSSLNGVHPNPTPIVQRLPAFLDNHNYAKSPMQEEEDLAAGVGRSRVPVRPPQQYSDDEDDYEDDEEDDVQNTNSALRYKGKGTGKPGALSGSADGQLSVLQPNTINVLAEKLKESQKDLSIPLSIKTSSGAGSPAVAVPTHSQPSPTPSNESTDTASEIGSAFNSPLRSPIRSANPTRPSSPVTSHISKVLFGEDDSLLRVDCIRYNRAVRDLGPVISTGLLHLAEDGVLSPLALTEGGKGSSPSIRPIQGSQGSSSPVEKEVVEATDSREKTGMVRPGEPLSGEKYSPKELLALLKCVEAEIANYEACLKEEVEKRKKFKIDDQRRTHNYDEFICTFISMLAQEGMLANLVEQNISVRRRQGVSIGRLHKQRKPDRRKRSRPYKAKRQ
Outline: as §1

EIF3F = EIF3F (UniProt O00303)
Outline: as §1

EIF3H = EIF3H (UniProt O15372)
Outline: as §1

FAM105A = molecular target: T3, FAM105A (UniProt Q9NUU6)
T3 sequence (whole entry): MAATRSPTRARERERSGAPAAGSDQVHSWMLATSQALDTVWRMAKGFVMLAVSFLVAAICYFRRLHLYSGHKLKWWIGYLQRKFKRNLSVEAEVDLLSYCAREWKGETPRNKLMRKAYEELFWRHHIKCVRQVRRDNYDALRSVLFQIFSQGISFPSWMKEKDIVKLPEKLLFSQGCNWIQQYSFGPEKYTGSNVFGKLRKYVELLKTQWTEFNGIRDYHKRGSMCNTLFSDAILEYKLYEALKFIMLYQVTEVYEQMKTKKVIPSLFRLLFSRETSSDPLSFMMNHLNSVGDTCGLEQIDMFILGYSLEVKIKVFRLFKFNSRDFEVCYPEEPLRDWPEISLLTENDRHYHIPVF
Outline: as §1

OTUB1 = OTUB1 (UniProt Q96FW1)
Outline: as §1

OTUD4 = molecular target: T4, OTUD4 (UniProt Q01804)
T4 sequence (whole entry): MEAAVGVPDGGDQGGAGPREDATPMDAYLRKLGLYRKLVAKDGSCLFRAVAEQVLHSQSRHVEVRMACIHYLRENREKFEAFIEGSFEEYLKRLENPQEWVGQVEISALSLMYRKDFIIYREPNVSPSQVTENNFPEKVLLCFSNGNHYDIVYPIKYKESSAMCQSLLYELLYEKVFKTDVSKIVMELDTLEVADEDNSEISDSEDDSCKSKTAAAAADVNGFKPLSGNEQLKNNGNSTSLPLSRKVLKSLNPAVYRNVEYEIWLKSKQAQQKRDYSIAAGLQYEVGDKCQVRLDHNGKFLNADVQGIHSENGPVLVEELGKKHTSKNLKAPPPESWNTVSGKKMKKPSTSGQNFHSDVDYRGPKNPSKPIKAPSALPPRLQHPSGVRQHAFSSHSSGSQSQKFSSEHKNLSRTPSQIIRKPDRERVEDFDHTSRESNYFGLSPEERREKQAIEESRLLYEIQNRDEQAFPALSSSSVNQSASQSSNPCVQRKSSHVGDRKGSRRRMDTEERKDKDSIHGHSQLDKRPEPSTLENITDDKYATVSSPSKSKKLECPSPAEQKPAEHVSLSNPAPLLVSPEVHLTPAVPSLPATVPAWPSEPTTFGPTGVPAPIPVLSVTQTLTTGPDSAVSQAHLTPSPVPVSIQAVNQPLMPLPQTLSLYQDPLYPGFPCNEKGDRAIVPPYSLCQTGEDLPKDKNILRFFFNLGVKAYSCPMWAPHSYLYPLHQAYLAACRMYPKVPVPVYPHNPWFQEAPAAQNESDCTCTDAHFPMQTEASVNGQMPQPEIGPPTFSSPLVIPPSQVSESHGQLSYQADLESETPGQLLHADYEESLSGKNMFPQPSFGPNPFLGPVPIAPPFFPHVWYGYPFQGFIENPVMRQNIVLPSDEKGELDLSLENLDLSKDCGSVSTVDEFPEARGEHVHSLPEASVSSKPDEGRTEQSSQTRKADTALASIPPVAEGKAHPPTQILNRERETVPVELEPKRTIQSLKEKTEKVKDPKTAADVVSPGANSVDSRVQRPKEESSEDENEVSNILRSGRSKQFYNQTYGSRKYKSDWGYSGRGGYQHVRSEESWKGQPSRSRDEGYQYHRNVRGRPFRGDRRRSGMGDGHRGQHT
Outline: as §1

OTUD5 = molecular target: T5, OTUD5 (UniProt Q96G74)
T5 sequence (whole entry): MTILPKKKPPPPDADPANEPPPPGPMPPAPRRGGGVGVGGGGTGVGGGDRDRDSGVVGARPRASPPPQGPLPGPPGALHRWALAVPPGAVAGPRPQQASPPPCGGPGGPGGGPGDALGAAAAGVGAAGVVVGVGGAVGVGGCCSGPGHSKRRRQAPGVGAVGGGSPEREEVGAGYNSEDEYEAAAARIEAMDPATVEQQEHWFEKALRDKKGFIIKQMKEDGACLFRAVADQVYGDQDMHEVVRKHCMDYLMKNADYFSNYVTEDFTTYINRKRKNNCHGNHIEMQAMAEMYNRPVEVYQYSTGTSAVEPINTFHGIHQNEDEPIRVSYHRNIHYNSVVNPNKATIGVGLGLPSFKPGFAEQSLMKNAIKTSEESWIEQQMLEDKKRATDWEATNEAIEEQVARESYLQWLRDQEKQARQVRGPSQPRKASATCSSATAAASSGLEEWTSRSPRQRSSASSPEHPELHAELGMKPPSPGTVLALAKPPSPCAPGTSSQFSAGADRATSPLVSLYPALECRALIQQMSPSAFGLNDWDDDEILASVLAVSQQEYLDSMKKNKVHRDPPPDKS
Outline: as §1

Measured: log2 ratio of Biotin-Ahx-Ub-VS probe labelling

EIF3H, sequence (O15372 whole entry): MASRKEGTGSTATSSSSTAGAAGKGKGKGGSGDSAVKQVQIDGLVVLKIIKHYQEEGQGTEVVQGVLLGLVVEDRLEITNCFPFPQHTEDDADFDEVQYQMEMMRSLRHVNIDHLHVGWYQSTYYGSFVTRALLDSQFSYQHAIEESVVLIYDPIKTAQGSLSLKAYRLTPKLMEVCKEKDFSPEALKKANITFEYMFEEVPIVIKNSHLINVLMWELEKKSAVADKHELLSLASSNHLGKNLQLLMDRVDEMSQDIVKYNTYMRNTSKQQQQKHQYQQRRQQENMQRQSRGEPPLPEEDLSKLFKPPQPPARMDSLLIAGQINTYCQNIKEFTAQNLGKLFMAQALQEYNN
OTUB1, sequence (Q96FW1 whole entry): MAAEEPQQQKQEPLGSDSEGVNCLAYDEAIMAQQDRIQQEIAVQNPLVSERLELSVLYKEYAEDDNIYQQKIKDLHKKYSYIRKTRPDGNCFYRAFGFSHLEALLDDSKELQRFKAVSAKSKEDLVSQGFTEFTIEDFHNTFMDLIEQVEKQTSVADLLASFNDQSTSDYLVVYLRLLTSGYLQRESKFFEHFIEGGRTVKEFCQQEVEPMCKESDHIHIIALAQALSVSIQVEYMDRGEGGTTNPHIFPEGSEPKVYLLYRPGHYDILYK
EIF3F, sequence (O00303 whole entry): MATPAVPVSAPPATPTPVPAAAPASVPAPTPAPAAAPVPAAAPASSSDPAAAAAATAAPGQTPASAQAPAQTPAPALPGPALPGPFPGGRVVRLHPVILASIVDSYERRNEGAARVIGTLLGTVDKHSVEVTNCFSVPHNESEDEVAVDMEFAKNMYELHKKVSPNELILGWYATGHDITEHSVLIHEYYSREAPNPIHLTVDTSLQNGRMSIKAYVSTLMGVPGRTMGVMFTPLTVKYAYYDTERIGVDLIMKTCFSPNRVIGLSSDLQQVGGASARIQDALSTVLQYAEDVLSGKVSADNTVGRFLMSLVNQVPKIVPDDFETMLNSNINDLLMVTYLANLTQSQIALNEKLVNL
ATXN3, sequence (P54252 whole entry): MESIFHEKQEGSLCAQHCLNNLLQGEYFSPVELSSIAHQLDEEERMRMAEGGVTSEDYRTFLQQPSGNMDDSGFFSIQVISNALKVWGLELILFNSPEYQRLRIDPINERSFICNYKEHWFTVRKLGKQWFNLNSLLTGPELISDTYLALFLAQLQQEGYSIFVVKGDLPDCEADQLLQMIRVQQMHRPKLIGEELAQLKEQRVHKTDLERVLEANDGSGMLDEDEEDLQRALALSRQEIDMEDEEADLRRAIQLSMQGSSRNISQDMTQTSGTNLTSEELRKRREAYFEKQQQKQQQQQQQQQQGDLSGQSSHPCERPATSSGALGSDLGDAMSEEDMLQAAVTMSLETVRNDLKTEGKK

O=C(CCl)NCCc1cccc2ccccc12
inactive: ALG13 -0.35 | ATXN3 0.214 | EIF3F 0.273 | EIF3H 0.236 | FAM105A 0.159 | OTUB1 0.162 | OTUD4 0.0626 | OTUD5 0.0474
active: BAP1 -1.22
